# Measurements from the supplement of paper PMC10646978.
# ± gives the standard deviation.
# Legend:
# Conditions in all cases: modulator concentration 10 µM
# [1] = system: RAW-Dual (murine macrophage reporter line); test: NF-kB reporter (SEAP) activity fold change vs agonist alone; higher = enhanced NF-kB activity
# How it was run: (§1)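 Compound reached 10 μM final in each well by pin transfer, onto RAW-Dual murine macrophage reporter cells seeded at 50 000 per well in 384-well plates. After 1 hour at 37 °C, the cells were stimulated overnight with a PRR agonist. SEAP in the supernatant was read with QUANTI-Blue at 620 nm absorbance for NF-κB, and Lucia luciferase was read with QUANTI-Luc luminescence for IRF. Each signal was turned into fold change against the mean agonist-only control on the same plate, and two replicate plates were averaged with propagated errors.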
# [2] = system: RAW-Dual (murine macrophage reporter line); test: IRF reporter (Lucia luciferase) activity fold change vs agonist alone; higher = enhanced IRF activity
# How it was run: as §1
# [3] = system: RAW-Dual (murine macrophage reporter line); test: viability score (confluency relative to resting cells, overnight) (fraction); higher = more viable, active = viable (0.7 or more)
# How it was run: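 Overnight exposure to 10 μM final compound was carried out on RAW-Dual macrophages in 384-well plates. IncuCyte software generated two confluency masks over all wells imaged with IncuCyte. The viability score gives confluency in relation to resting cells. A compound met the cutoff if each mask exceeded 70% of resting cells.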
# [4] = agonist: CpG ODN 1826 0.5 ug/mL
Compound,"NF-kB reporter [1, 4]",NF-kB reporter ([1]; agonist: LPS 0.1 ug/mL),NF-kB reporter ([1]; agonist: MPLA […]),IRF reporter ([2]; agonist: 3'3'-cGAMP 10 ug/mL),IRF reporter ([2]; agonist: LPS 0.1 ug/mL),IRF reporter ([2]; agonist: MPLA […]),viability score [3]
Cc1nc(NC(=O)N2CCC[C@H]2C(N)=O)sc1-c1ccnc(C(C)(C)C(F)(F)F)c1,0.626 ± 0.034,0.894 ± 0.072,1.6 ± 0.66,0.916 ± 0.066,1.18 ± 0.24,1.32 ± 0.33,1.02 (active)
COc1ccc(C2CC(=O)c3c(O)cc(O)cc3O2)cc1O (stereo not drawn),1.43 ± 0.35,1.14 ± 0.064,1.15 ± 0.073,0.845 ± 0.028,1.14 ± 0.21,1.1 ± 0.1,1 (active)
Cc1ccc(N2CC(C(=O)NCC3CCCO3)CC2=O)cc1 (stereo not drawn),1.02 ± 0.082,0.97 ± 0.099,1.03 ± 0.037,1.03 ± 0.22,1.05 ± 0.051,1.17 ± 0.076,1 (active)
COCC(=O)Nc1c(C(=O)Nc2ccc(OC(F)(F)F)cc2)oc2ccccc12,1.26 ± 0.1,1.24 ± 0.098,1.22 ± 0.11,1.58 ± 0.085,1.84 ± 0.17,1.85 ± 0.38,0.922 (active)
COC(=O)c1ccc(N2C(=O)c3ccc(Oc4cccc([N+](=O)[O-])c4)cc3C2=O)cc1,0.969 ± 0.085,0.923 ± 0.079,1.06 ± 0.11,0.994 ± 0.031,1.33 ± 0.17,1.71 ± 0.19,1.02 (active)
CC1CC(=O)C2=C(C1)OC(N)=C(C#N)C2c1ccc(F)cc1 (stereo not drawn),0.894 ± 0.09,1.01 ± 0.1,0.935 ± 0.066,0.874 ± 0.053,1.08 ± 0.077,1.13 ± 0.2,0.982 (active)
Cc1oncc1C(=O)NCCn1nc(C(F)(F)F)cc1C1CC1,1.06 ± 0.096,1.05 ± 0.081,0.991 ± 0.067,0.972 ± 0.039,0.978 ± 0.087,0.935 ± 0.21,1 (active)
C=CCNC(=O)c1cccc(Br)c1,0.781 ± 0.061,0.962 ± 0.18,0.982 ± 0.097,0.933 ± 0.044,1.11 ± 0.19,1.09 ± 0.24,1.03 (active)
Cc1occc1C(=O)Nc1ccc(F)c(F)c1,1.07 ± 0.12,0.998 ± 0.16,1.11 ± 0.055,0.704 ± 0.042,1.07 ± 0.081,1.46 ± 0.14,0.927 (active)
CCC(=O)N1c2ccccc2NC2=C(C(=O)CC(c3ccccc3F)C2)C1c1ccc(C)cc1 (stereo not drawn),1.02 ± 0.12,1.07 ± 0.079,1 ± 0.064,0.985 ± 0.043,1.35 ± 0.3,1.07 ± 0.072,1.01 (active)
COCCn1c(C)cc(C(=O)CSc2ncnc3sc4c(c23)CCC4)c1C,0.991 ± 0.067,1.11 ± 0.12,1.02 ± 0.079,1.04 ± 0.036,1.43 ± 0.12,1.16 ± 0.12,0.994 (active)
O=c1n(CCNS(=O)(=O)Cc2ccccc2)nc(C2CC2)n1-c1ccccc1,1.03 ± 0.052,1.08 ± 0.09,1.1 ± 0.074,1.03 ± 0.063,1.26 ± 0.08,1.22 ± 0.1,1.01 (active)
NCCNc1ccc(NCCN)c2c1C(=O)c1ccncc1C2=O.O=C(O)/C=C\C(=O)O.O=C(O)/C=C\C(=O)O,0.917 ± 0.04,1 ± 0.085,1.13 ± 0.066,1.02 ± 0.049,1.36 ± 0.29,1.66 ± 0.55,0.97 (active)
Cc1cc(C(=O)Nc2ccccc2S(C)(=O)=O)no1,1.17 ± 0.069,1.04 ± 0.08,0.992 ± 0.055,0.995 ± 0.056,1.04 ± 0.05,1.06 ± 0.15,1 (active)
COC(=O)NN=Cc1cccs1,1.04 ± 0.19,1.05 ± 0.084,0.974 ± 0.11,0.987 ± 0.031,1 ± 0.096,1.22 ± 0.21,0.997 (active)
Cc1cc(C(O)CCNC(=O)Nc2ccc(Cl)c(Cl)c2)c(C)o1 (stereo not drawn),0.577 ± 0.033,0.87 ± 0.075,0.791 ± 0.072,0.835 ± 0.038,0.974 ± 0.22,0.863 ± 0.31,0.975 (active)
O=C(CCCn1nc(-c2ccc(F)cc2)ccc1=O)Nc1ccc(C(F)(F)F)cc1,0.89 ± 0.097,0.97 ± 0.055,1.05 ± 0.038,0.346 ± 0.038,1.01 ± 0.041,0.748 ± 0.15,0.99 (active)
CC[C@H](C)C(=O)O[C@H]1CCC=C2C=C[C@H](C)[C@H](CC[C@@H]3C[C@@H](O)CC(=O)O3)[C@H]21,1.34 ± 0.13,1.57 ± 0.14,1.04 ± 0.063,0.751 ± 0.051,1.01 ± 0.061,1.1 ± 0.085,0.935 (active)
CCCCCCCC(=O)N[C@H](CN1CCCC1)[C@H](O)c1ccc2c(c1)OCCO2,0.989 ± 0.097,1.03 ± 0.067,1.21 ± 0.026,0.853 ± 0.047,1.03 ± 0.15,1.2 ± 0.11,0.968 (active)
CCCCCCCCCCCC(CC1OC(=O)C1CCCCCC)OC(=O)C(CC(C)C)NC=O (stereo not drawn),1.55 ± 0.37,1.04 ± 0.092,0.364 ± 0.07,0.475 ± 0.023,1.61 ± 0.19,0.197 ± 0.065,0.943 (active)
CC(C)(C)N1CC(c2nc3ccccc3n2Cc2c(F)cccc2Cl)CC1=O (stereo not drawn),1.28 ± 0.094,1.1 ± 0.088,0.901 ± 0.041,1.2 ± 0.06,1.15 ± 0.1,1.28 ± 0.19,0.974 (active)
N#CC[C@H](C1CCCC1)n1cc(-c2ncnc3[nH]ccc23)cn1,1.4 ± 0.11,0.341 ± 0.017,0.734 ± 0.074,0.269 ± 0.012,0.719 ± 0.063,0.764 ± 0.074,0.979 (active)
COc1ccc(Br)c(C(=O)N2CCOCC2CO)c1 (stereo not drawn),0.922 ± 0.049,0.963 ± 0.095,1.03 ± 0.071,0.997 ± 0.098,1.36 ± 0.26,1.52 ± 0.51,0.951 (active)
COc1c(C)c2c(c(O)c1CC=C(C)CCC(=O)O)C(=O)OC2,0.695 ± 0.23,0.118 ± 0.008,0.367 ± 0.023,0.287 ± 0.0097,1.16 ± 0.15,1.55 ± 0.16,0.547 (inactive)
